Source: PubChem BioAssay
Most compounds without a hit are left out; they make up all but 3.4% or so of the library.
TEAD-YAP inh = TEAD-YAP interaction inhibition | HEK-TIYL cells, TEAD-Gal4/YAP UAS-luciferase luminescence | inhibition, % at 9.12 µM | AID 1259422 | actives 1.4% (n = 640,000); in the data active means inhibition above about 32%;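 further: 0% = median of test compound wells and 100% = reference inhibitor wells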
MITF primary = blocks human microphthalmia-associated transcription factor; O75030; AlphaScreen MITF homodimerization, bead proximity signal; inhibition, % at 2.6 µM; actives 0.91% (n = 650,000); in the data active means inhibition above about 50%;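 further: 0% = vehicle wells with protein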
GPR151 ag = human GPR151 activation | actives 1% (n = 650,000) | activation, % at 11.2 µM | PathHunter beta-arrestin GPR151 cells, luminescence | AID 1508602; in the data active means activation above about 4.9%;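 further: 0% = median of compound wells and 100% = cells with positive control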
FBW7 activator = human FBW7 E3 ligase activation, primary screen; Q969H0; AlphaScreen FBW7–phospho-cyclin E peptide binding, activator screen; normalized activity (activation), % at 26.1 µM; actives 0.13% (n = 650,000); in the data active means normalized activity above about 1.9%;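 further: purified mutant Fbw7 with reduced substrate affinity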
Target sequence (Q969H0 whole entry, looked up): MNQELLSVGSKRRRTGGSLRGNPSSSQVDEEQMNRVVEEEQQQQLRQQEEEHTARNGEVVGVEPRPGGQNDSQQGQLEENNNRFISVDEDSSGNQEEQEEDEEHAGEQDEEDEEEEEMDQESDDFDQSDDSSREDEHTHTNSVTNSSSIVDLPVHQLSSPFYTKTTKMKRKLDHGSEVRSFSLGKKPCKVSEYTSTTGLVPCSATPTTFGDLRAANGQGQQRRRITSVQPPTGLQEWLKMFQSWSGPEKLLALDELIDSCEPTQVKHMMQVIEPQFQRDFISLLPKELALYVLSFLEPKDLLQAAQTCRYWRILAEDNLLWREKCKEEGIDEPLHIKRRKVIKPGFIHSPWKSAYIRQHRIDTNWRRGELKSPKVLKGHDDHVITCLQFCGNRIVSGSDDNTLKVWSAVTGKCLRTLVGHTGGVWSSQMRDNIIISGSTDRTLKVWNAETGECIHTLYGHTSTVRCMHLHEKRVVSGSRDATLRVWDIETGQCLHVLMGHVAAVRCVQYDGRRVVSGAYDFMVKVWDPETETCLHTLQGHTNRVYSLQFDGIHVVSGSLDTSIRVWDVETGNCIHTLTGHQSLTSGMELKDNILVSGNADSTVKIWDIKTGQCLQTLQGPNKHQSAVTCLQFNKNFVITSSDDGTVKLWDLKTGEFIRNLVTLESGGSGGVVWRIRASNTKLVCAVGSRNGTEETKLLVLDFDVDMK
The depositor's hits bear a star; ! = a repeat was not active.

SMILES	TEAD-YAP inh	MITF primary	GPR151 ag	FBW7 activator
Cc1cc(N2CCOCC2)nc(NCc2ccccc2)n1	7	13	1	0
O=c1c(O)c(-c2cc(O)c(O)c(O)c2)oc2cc(O)ccc12	2	78*	3	0
O=C(N/N=C/c1ccccc1O)c1ccccc1O	37*	29	2	0
CN(CCc1ccccn1)Cc1ccc2c(c1)CN(Cc1cccc3nccnc13)CCO2	12	1	0	0
COc1cccc2c(C)nc(N=C(N)N)nc12	-17	2	0	0
OC1CCC(Nc2nc(NC3CCN(Cc4ccccc4)CC3)c3ncn(-c4ccccc4)c3n2)CC1 (stereo unspecified)	42*	-2	0	0
CCC(CC)NC(=O)c1cccc(I)c1	34*	-7	1	0
O=C(O)CNc1cc(N2CCCCCC2)c2noc3c2c1C(=O)c1ccccc1-3	77*	61*	-5	-1
CNC(=O)c1ccccc1Nc1ccnc(Nc2ccccn2)c1	76*	5	0	-1
CCc1ccccc1NC(=O)c1cc(S(=O)(=O)N2CCCCCC2)ccc1F	-13	6	-1	0
Oc1ccc(CCNc2cc(Nc3ncccn3)ncn2)cc1	42*	-13	0	1
CCN1CCN(CCOc2ccccc2CO)CC1	7	39	0	-1
CC(C)C(C(=O)OCC(=O)c1ccc(F)cc1)N1C(=O)c2cccc([N+](=O)[O-])c2C1=O (stereo unspecified)	20	8	-1	0
Cc1ccc2nc(-c3ccccc3)[nH]c2c1	51*	-1	-11	0
COCCn1c(SCc2ccc(F)cc2)nc2c([nH]c3ccccc32)c1=O	-8	5	1	0
Cc1cc(=O)n2c(C(=O)Nc3ccccc3C)c(C(=O)Nc3cccc(C)c3C)sc2n1	-2	8	3	0
CC1=CC(C)(C)N=C(Nc2nc(C)c3cc(C)cc(C)c3n2)N1	59*	-8	0	0
Cc1cc2c(cc1C)-c1nc3ccccc3cc1C2	54*	9	-4	1
Cc1cc(C)c(S(=O)(=O)N2CC(=O)Nc3ccccc32)c(C)c1	55*	10	-1	0
CCC(C)(C)NC(=O)C(OC(=O)c1cccs1)c1ccsc1 (stereo unspecified)	3	-11	0	0
Cc1ccc(Nc2nc(N)c3ccccc3n2)cc1	90*	-3	-5	0
Cc1nc(C)n(-c2ccc(Nc3cc4cc(-c5cn[nH]c5)ccc4cn3)cc2)n1	85*	11	0	0
COc1ccccc1-n1cc(-c2ccccc2)nc1SCC(=O)Nc1ccc(Cl)cc1	8	-2	0	0
CCOc1ccccc1N=CC1=C(O)CC(c2ccccc2)CC1=O (stereo unspecified)	5	3	1	2.0*!
O=C(CN1Cc2ccccc2OC(c2ccccc2F)C1)NC1CCC(O)CC1 (stereo unspecified)	-5	-5	-1	0
SMILES	TEAD-YAP inh	MITF primary	GPR151 ag	FBW7 activator
COc1ccc(CNC(=O)C/C(C)=N/NC(=O)c2ccncc2)cc1	-5	4	0	0
CCc1ccccc1NC(=O)CSC1=C(C#N)C(c2ccc(C)o2)C2=C(CCCC2=O)N1 (stereo unspecified)	55*	-3	-1	0
COc1ccc(C2/C(=C(/O)c3ccc(F)cc3)C(=O)C(=O)N2CCCCCC(=O)O)c(OC)c1 (stereo unspecified)	-10	-10	1	0
CCOC(=O)/C(C#N)=C1/N(C)c2ccccc2N1N	-7	14	0	0
Oc1ccccc1C(Nc1ncccn1)c1ccc2cccnc2c1O (stereo unspecified)	34*	28	4	-1
CSC1=C(C#N)C(c2ccccc2Cl)C(C(=O)Nc2ccccc2C)=C(C)N1 (stereo unspecified)	-4	15	0	2.0*
COc1ccccc1C(=O)NNC(=S)NC(=O)c1ccc(Cl)cc1Cl	9	8	0	5.1*
Cc1cccc(N(C)c2ccnc3c(-c4cccc(CO)c4)cnn23)c1	76*	-4	0	0
Cc1cccc(C(=O)Nc2cccc3nsnc23)c1	-37	-6	-2	0
Cc1ccc(Nc2nc(-c3ccccn3)cs2)cc1	55*	-5	-4	-1
O=c1c(/C=N/Nc2ccc([N+](=O)[O-])cc2)coc2ccccc12	5	14	0	0
Cc1cc(-c2cccc3[nH]c(C(F)(F)F)nc23)nn1C(=O)c1cccnc1	63*	-1	3	0
Cc1cc(Nc2ccc(N3CCOCC3)cc2)nc(Nc2ccc3ncccc3c2)n1	57*	-1	1	0
CCOC(=O)c1ccc(NC(=O)c2ccc(C)c(S(=O)(=O)N3CCOCC3)c2)cc1	37*	3	1	0
CCN(CC)c1ccc(/C=C2\SC(=S)N(CCCC(=O)O)C2=O)cc1	92*	24	-1	0
COc1ccc(N2CCN(S(=O)(=O)c3ccc(C)cc3)CC2)c([N+](=O)[O-])c1	-2	-1	-1	0
NC(=O)c1[nH]ncc1Nc1nccc(-c2ccccc2)n1	-14	6	-1	0
CCOc1ccc(OCC)c(NC(=O)C2(S(=O)(=O)c3ccc(C)cc3)CC2)c1	2	-3	0	0
CC(C)N1CCc2c(sc(NC(=O)C(C)(C)C)c2C(N)=O)C1	74*	13	0	1
COc1ccc(N2C(=O)/C(=C\c3ccc([N+](=O)[O-])s3)C(=O)NC2=S)cc1	-4	59*	-1	0
O=C(Nc1nnc(SCC(=O)N2CCCc3ccccc32)s1)C1CC1	-7	1	1	0
Cc1cc(C)n(-c2cc(NCCNC(=O)Nc3cccc(F)c3C)ncn2)n1	16	2	-2	0
O=C(CNC1CCCC1)Nc1ccc(C(=O)N2CCCCC2)cc1	2	46	-1	0
CC(=O)NC(c1ccc2cccnc2c1O)c1cccc2ccccc12 (stereo unspecified)	82*	46	0	-2
COCc1cc(CN2CCOCC2)c(O)c2ncccc12	2	90*	1	-2
SMILES	TEAD-YAP inh	MITF primary	GPR151 ag	FBW7 activator
Cc1cnc2c(c1NCCCN(C)C)c(=O)n(C)c(=O)n2C	36*	1	3	0
c1ccc2[nH]c(CNc3nc(N4CCC(N5CCOCC5)CC4)nc4c3ncn4-c3ccsc3)nc2c1	54*	4	0	0
COc1cc(S(=O)(=O)Nc2cc(OC)c(Cl)cc2OC)ccc1Cl	50*	13	3	0
CCOc1ccc(C2C(C#N)=C(N)N(c3ccc(OC)cc3)C3=C2C(=O)CCC3)cc1 (stereo unspecified)	50*	-1	0	0
O=C(C(=O)c1ccc(-c2nc3ccccc3nc2-c2ccc(C(=O)C(=O)c3ccccc3)cc2)cc1)c1ccccc1	10	4	2	0
c1coc(Cn2nnnc2CN2CCN(C3CCCC3)CC2)c1	-2	-1	1	0
COc1ccc(CN2CCc3nc(N4CCCCCC4)[nH]c(=O)c3C2)cc1	-6	3	0	0
